D2 antagonist = antagonists of human D2 dopamine receptor. P14416. inhibition, % at 10 µM. HEK293 TREx D2 cells, calcium flux, dopamine EC80. 340,000 tested, 2% active; in the data active = inhibition above about 30%; inactive = below that, where a call was filed; also: 0% is about no effect
Target sequence (P14416 whole entry, looked up): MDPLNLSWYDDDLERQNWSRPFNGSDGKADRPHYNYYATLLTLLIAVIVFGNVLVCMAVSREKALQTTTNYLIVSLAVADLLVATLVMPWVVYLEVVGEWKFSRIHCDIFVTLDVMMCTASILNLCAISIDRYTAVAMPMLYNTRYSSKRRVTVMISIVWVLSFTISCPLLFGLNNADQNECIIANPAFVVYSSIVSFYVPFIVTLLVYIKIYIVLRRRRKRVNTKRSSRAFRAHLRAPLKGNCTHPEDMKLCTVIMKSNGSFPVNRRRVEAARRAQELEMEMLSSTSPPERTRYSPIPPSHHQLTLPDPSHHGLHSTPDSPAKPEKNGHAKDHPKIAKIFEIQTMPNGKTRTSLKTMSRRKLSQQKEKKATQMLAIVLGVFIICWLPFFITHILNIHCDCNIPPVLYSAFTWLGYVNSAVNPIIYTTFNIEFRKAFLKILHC
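Cells plated overnight at 30 C with tetracycline; no-wash calcium dye, 30–90 min RT; 10 s baseline; compound pinned; 180 s read; EC80 dopamine added; another 180 s read.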
D2 PAM-1 = positive allosteric modulators of human D2 dopamine receptor | 360,000 tested, 0.23% active | AID 624464 | potentiation, % (test concentration not listed) | DiscoveRx D2 beta-arrestin cells, luminescence, 90 min; 100% = 57 uM dopamine signal; in the data active = potentiation above about 50%; inconclusive = mostly about 30% to 49%
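PathHunter beta-arrestin assay in DiscoveRx D2 cells. Compounds were added with an EC20 of dopamine (50 nM final) for 90 min at 37 deg C. Luminescence was read 1 h after detection reagent, with 57 uM dopamine as the EC100 control.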
D2 ag-1 = human D2 receptor agonism in beta-arrestin assay; P14416; DiscoveRx PathHunter D2 beta-arrestin, luminescence, 90 min; 100% = 57 uM dopamine signal; activation, % (test concentration not listed); 360,000 tested, 0.084% active; in the data active = activation above about 40%; inconclusive = between about 15% and that limit
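DiscoveRx PathHunter D2 beta-arrestin cells (2,100/well) attached overnight, then compound-stimulated 90 min at 37 C in HBSS/10 mM HEPES/0.1% Tween-20 buffer; beta-galactosidase complementation read by luminescence after 1 h at ambient temperature. Dopamine 57 uM final (EC100) as control.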
D2 ag-2 = activates the human D2 dopamine receptor. 340,000 tested, 0.53% active. activation, % at 2 µM. P14416. HEK293 T-REx D2 cells, calcium flux agonist mode. AID 485358;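 active = activation over 3 SD above normal in the single-dose calcium agonist read, cut at about 30% in these data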; also: 0% is about no effect
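Tetracycline-induced HEK293 T-REx cells with force-coupled D2 receptor, plated overnight at 30 C, loaded with no-wash calcium dye. After a 10 s baseline, compound was pin-added and calcium flux read kinetically for 180 s; calcium rises flagged agonists.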
D2 PAM-2 = positively modulates the human D2 dopamine receptor allosterically; P14416; HEK293 T-REx D2, calcium flux, EC20 dopamine potentiation; potentiation, % at 10 µM; 340,000 tested, 0.34% active;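 active = potentiation over 3 SD above the plate norm, cut at about 30% in these data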; also: 0% is about no effect
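Tetracycline-induced HEK293 T-REx cells force-coupled to calcium signalling expressed D2; compounds were pin-added after a 10 s baseline, read kinetically 180 s, then an EC20 dopamine challenge followed with a further 180 s calcium read.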
* marks the source's active call; other numbers are inactive results; ? = inconclusive; . = no result shown. An excerpt weighted towards active compounds, which were near 2.4% of everything screened.

SMILES	D2 antagonist	D2 PAM-1	D2 ag-1	D2 ag-2	D2 PAM-2
Cc1nc2ccn(Cc3ccccc3)c(=O)c2cc1C(=O)Nc1ccc(F)cc1Cl	.	.	.	-1	-10
Cc1nc2ccccc2c(=O)n1CCCO	32*	-12	-5	-1	-18
CCOc1ccc(/C=C(\C#N)C(=O)Nc2sc3c(c2C(=O)OC)CCC3)cc1OC	.	.	.	1	1
CCCN(Cc1nnc(-c2cccs2)o1)C(=O)CN1C(=O)NC2(CCCCC2)C1=O	31*	-1	-2	1	2
CC1CCN(CCCNC(=O)COc2cc(=O)n(C)c3ccccc23)CC1	34*	-10	-1	1	-17
COc1ccccc1N1CCN(CC(O)COc2cccc3ccccc23)CC1 (stereo unspecified)	86*	-38	-6	2	-31
COCc1cc(=O)n2[nH]c(SC)nc2n1	5	-3	0	0	36*
CS(=O)(=O)Oc1ccc(Br)cc1/C=C1/N=C(c2ccco2)OC1=O	4	0	-1	0	9
OC(COc1ccc(F)cc1)CN1CCN(c2ccccc2F)CC1 (stereo unspecified)	87*	-21	-7	-1	1
COC(=O)c1ccccc1NS(=O)(=O)c1ccc(NC(C)=O)cc1	-7	-1	-2	1	17
C#CCn1cnc2c(cnn2-c2ccc(F)cc2)c1=O	.	.	.	0	.
Cc1ccc(NC(=S)Nc2ccc3[nH]c(=O)[nH]c3c2)cc1	-4	-3	-3	1	0
COc1ccccc1OCc1ccc(C(=O)NN)o1	76*	-16	4	-1	-19
CCN1C(=O)C(CC(=O)Nc2ccc(Cl)cc2)N(NC(=O)c2ccncc2)C1=S (stereo unspecified)	31*	-13	-7	0	-9
COc1cccc(/C=C(\C#N)c2nc3ccccc3c(=O)[nH]2)c1OC	.	.	.	0	7
CCOC(=O)c1ccc(NC(=O)CC2C(=O)OCCN2CC)cc1 (stereo unspecified)	48*	-2	-5	-1	-4
CCOC(=O)C1(Cc2ccccc2)CCN(Cc2nccn2CC)CC1	65*	-3	-4	0	4
O=C(/C=C/c1ccc(OC(F)F)cc1)OCC(=O)N1CCC(c2ccccc2)=N1	39*	3	-1	3	-4
CCOC(=O)C1(CCc2ccccc2)CCN(Cc2cnc(N(C)C)s2)CC1	51*	-16	1	9	-20
C=CCc1ccc(OCCCCN2CCC(C)CC2)c(OC)c1	-12	-7	-1	0	-24
COc1cc(C)c(Cl)c(C)c1S(=O)(=O)NCc1cccnc1	-22	-7	1	1	32*
Cc1ccc(S(=O)(=O)N2CCOCC2)cc1NC(=O)CSc1ncccn1	9	3	-2	2	-13
Cc1ccc(CNC(=O)CN2C(=O)CCc3cc(S(=O)(=O)N4CCCCC4)ccc32)cc1	.	.	.	.	4
O=C(N[C@H](CO)[C@H](O)c1ccc([N+](=O)[O-])cc1)C(Cl)Cl	.	-9	-5	.	.
CCCCOc1ccc(C(=O)N(C)CC(=O)Nc2ccc(C)cc2)cc1	55*	-12	-2	-1	0
SMILES	D2 antagonist	D2 PAM-1	D2 ag-1	D2 ag-2	D2 PAM-2
CCOc1ccc(-c2cc(NC(=O)c3ccc(C)cc3)c(C(=O)OC)s2)cc1	.	.	.	-1	-4
O=S(=O)(c1ccc(Cl)cc1)N1CCCC(c2nc(-c3ccc(F)cc3)no2)C1 (stereo unspecified)	51*	-1	0	0	-3
O=C1/C(=C/c2cccc3ccccc23)CCCc2ccccc21	11	-8	-6	0	59*
O=C(Cn1cc([N+](=O)[O-])cn1)NCCc1nc2ccccc2[nH]1	-1	0	-7	2	4
CCCC1(C(=O)OC)NC(c2cccc(F)c2)C2C(=O)N(CC)C(=O)C21 (stereo unspecified)	31*	-5	-4	1	-8
Cc1ccc(C)c(Nc2nc(-c3ccccc3)c3cc(Br)ccc3n2)c1	.	.	.	-1	-3
COc1ccc(-c2cc(C(=O)Nc3cccnc3Cl)no2)cc1	18	3	3	1	-7
Cc1c(C(Nc2ccccn2)c2ccccc2)c(=O)n(-c2ccccc2)n1C (stereo unspecified)	2	0	4	0	36*
Cc1cccc(C)c1N1C(=O)c2cccc([N+](=O)[O-])c2C1=O	12	83*	5	0	12
O=C(NC1CC2CCCC(C1)N2Cc1ccccc1)c1ccc([N+](=O)[O-])cc1 (stereo unspecified)	87*	-4	1	0	-25
Cc1nc2nc(NCc3ccccc3Cl)[nH]n2c(=O)c1Cc1ccccc1	.	.	.	-1	4
CCC(=O)c1c[nH]c(C(=O)N2CCOCC2)c1	5	-7	-7	0	-3
CCOC(=O)C(=CNc1cc(C)nn1-c1ccc(C)cc1)C(=O)OCC	14	65*	-1	-1	8
CCc1c(C)nc2nc(SCc3ccccc3Cl)[nH]n2c1=O	32*	-2	-1	0	-2
COc1ccc(CC(=O)Nc2cc(S(=O)(=O)N3CCCCC3)ccc2C)cc1	31*	-35	-5	0	0
COc1ccc2nc(N=NC3=C(O)CC(C)(C)CC3=O)sc2c1	34*	-6	-1	-1	-3
CCOc1ccc(NS(=O)(=O)c2ccc(OCC(=O)N3CCCC3)cc2)cc1	51*	3	2	0	11
O=C(CCS(=O)(=O)c1cccc2nonc12)NC1CCCCCC1	-14	-3	-1	0	0
CC1CCCN(c2nc3c(c(=O)n(C)c(=O)n3C)n2CCSc2nc3ccccc3o2)C1 (stereo unspecified)	-11	-5	-2	-1	30*
Cc1cc(C)n(CCNC(=O)c2ccco2)n1	-11	1	-1	0	31*
Cc1ccccc1OCc1nc2ccc(S(=O)(=O)N3CCOCC3)cc2[nH]1	10	0	-5	0	0
COc1ccccc1N(CC(O)Cn1ccnc1C)S(=O)(=O)c1ccccc1 (stereo unspecified)	34*	-3	-4	0	-4
Cc1ccc(OCCNC(=O)CCNS(=O)(=O)c2ccc(C)cc2)cc1	30*	-19	-6	0	6
Cc1cn([C@H]2C[C@H](O)[C@@H](CCC(=O)NCCc3ccc4ccccc4c3)O2)c(=O)[nH]c1=O	.	-2	-4	.	.
COc1cc(-c2cc(C(=O)Nc3ccccc3N3CCOCC3)c3ccccc3n2)cc(OC)c1OC	-24	24	-5	0	33*
OCC1(CCCc2ccccc2)CCN(Cc2cnc(N3CCOCC3)s2)CC1	-9	-12	-2	0	-3
O=C(Cn1cc(S(=O)(=O)Cc2ccc(F)cc2)c2ccccc21)NCc1ccccc1Cl	.	.	.	-1	1
Cc1ccc(C(C)C)c(OCCN2CCc3ccccc3C2)c1	-15	-27	-1	-1	-15
